{"source": "PubChem BioAssay AID1578", "about": "(Sanford-Burnham Center for Chemical Genomics, 2009)", "note": "Out of some 290,000 compounds screened, about 3,000 (1%) were called active. No stated cut-off is given here; in the data, active means inhibition mostly above about 36% (no sharp cut-off); inactive means mostly below about 34%. The full list was thinned out, with actives kept by preference.", "data": [{"assay": "inhibition of NOD1-driven NF-kB reporter – cell-based, luminescence, uHTS, primary screen (AID 1578);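 further: HEK-293T reporter cells stimulated with the NOD1 agonist gamma-tri-DAP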", "details": "NOD1-driven NF-kB luciferase reporter cells, at 4 µM, hits give high values", "values": [{"molecule": "Cc1cc(C=C2C(=O)NC(=S)NC2=O)c(C)n1-c1ccc2c(c1)OCO2", "inhibition": "104% (active)"}, {"molecule": "Cc1ccc(Cn2nc(C)c(C=O)c2Cl)cc1", "inhibition": "-42.4% (inactive)"}, {"molecule": "Cc1cnn(C2CCN(C)CC2)c1N", "inhibition": "-8.2% (inactive)"}, {"molecule": "COc1ccccc1OCCCn1cc(C(=O)c2ccco2)c2ccccc21", "inhibition": "3.3% (inactive)"}, {"molecule": "CCOc1cc2c(cc1OCC)-n1cccc1C(c1ccccc1OC)NC2", "note": "(stereo not given)", "inhibition": "4.7% (inactive)"}, {"molecule": "CN[C@H]1C[C@H]2O[C@@](C)([C@H]1OC)n1c3ccccc3c3c4c(c5c6ccccc6n2c5c31)C(=O)NC4", "inhibition": "1.7% (inactive)"}, {"molecule": "COc1ccc(/C=C/C(=O)c2c(O)n(CCC3=CCCCC3)c(=O)[nH]c2=O)cc1OC", "inhibition": "14.2% (inactive)"}, {"molecule": "O=c1[nH]c(=O)n(-c2ccccc2)c(O)c1/C=C1/C(c2ccccc2)=Nc2ccccc21", "inhibition": "81.6% (active)"}, {"molecule": "O=C(CSC1c2ccccc2-c2ccccc21)N/N=C/c1ccccc1", "inhibition": "14.7% (inactive)"}, {"molecule": "CC1CCN(S(=O)(=O)c2ccc(NN=C(C#N)C#N)cc2)CC1", "inhibition": "-29.8% (inactive)"}, {"molecule": "CN(C)CC1CSCCC1(O)c1ccccc1", "note": "(stereo not given)", "inhibition": "-5.3% (inactive)"}, {"molecule": "O=C(CN1CC=C(c2ccccc2)CC1)Nc1c(Cl)cccc1Cl", "inhibition": "30.6% (inactive)"}, {"molecule": "CN(CCCCC(=O)/C=N/O)Cc1ccccc1", "note": "(tested in a mixture with another compound)", "inhibition": "-7.6% (inactive)"}, {"molecule": "O=C(CSC1c2ccccc2-c2ccccc21)N/N=C/c1ccccc1O", "inhibition": "80.9% (active)"}, {"molecule": "Cc1ccc(-c2cc(-c3ccc(C)cc3)[n+](C)o2)cc1", "inhibition": "26.6% (inactive)"}, {"molecule": "Cc1cc(=O)oc2cc(OCC(=O)N3CCC(C(=O)O)(c4ccccc4)CC3)ccc12", "inhibition": "-7.5% (inactive)"}, {"molecule": "CC(C)(C)c1cc([N+](=O)[O-])cc(C(C)(C)C)c1O", "inhibition": "67.8% (active)"}, {"molecule": "Cc1ccc2cc(C=C(C#N)C#N)c(Cl)nc2c1", "inhibition": "72.2% (active)"}, {"molecule": "Oc1cccc(/C=N/NP(=S)(c2ccccc2)c2ccccc2)c1", "inhibition": "-0.8% (inactive)"}, {"molecule": "CC(=O)OC(C)(C)/C=C/C(=O)C(C)(O)C1[C@H](O)C[C@@]2(C)C3CC=C4C(CC[C@@H](O)C4(C)C)[C@]3(CO)C(=O)C[C@]12C", "note": "(stereo not given in full)", "inhibition": "12% (inactive)"}, {"molecule": "CCOc1ccc(-n2c(O)c(C=Nc3ccc(NC(C)=O)cc3)c(=O)[nH]c2=O)cc1", "inhibition": "-7.1% (inactive)"}, {"molecule": "COc1ccc(/C=C/C(=O)c2c(O)n(CCC3=CCCCC3)c(=O)[nH]c2=O)cc1", "inhibition": "79.8% (active)"}, {"molecule": "O=Cc1cn(Cc2ccc(F)cc2)c2ccccc12", "inhibition": "6.2% (inactive)"}, {"molecule": "Cc1ccc2c(c1)C1CN(C)CCC1N2C(=S)Nc1cccnc1", "note": "(stereo not given)", "inhibition": "-34% (inactive)"}, {"molecule": "COc1cc(/C=C(/C)[N+](=O)[O-])ccc1OCc1ccccc1Cl", "inhibition": "86.8% (active)"}, {"molecule": "COc1ccccc1[As](=O)(O)CC(O)COc1ccc(Cl)cc1Cl", "note": "(stereo not given)", "inhibition": "-11% (inactive)"}, {"molecule": "O=C(CNC(=O)OCc1ccccc1)NCC(=O)Nc1ccc(Br)cc1C(=O)c1ccccc1", "inhibition": "22% (inactive)"}, {"molecule": "CNCC(C)c1ccccc1", "note": "(stereo not given)", "inhibition": "-8.7% (inactive)"}, {"molecule": "Cc1ccc(-c2nc3ccccc3c(=O)n2-c2ccncc2)cc1", "inhibition": "-34.6% (inactive)"}, {"molecule": "CNc1ccc2oc(C[C@H]3O[C@@]4(CC[C@H]3C)O[C@H]([C@H](C)C(=O)c3ccc[nH]3)[C@H](C)C[C@H]4C)nc2c1C(=O)O", "inhibition": "76.2% (active)"}, {"molecule": "CCn1cc(C(=O)NCc2ccccc2)c2ccccc21", "inhibition": "-16.6% (inactive)"}, {"molecule": "CCOC(=O)c1ccc(NC(=O)c2c(O)[nH]c(=O)[nH]c2=O)cc1", "inhibition": "-19% (inactive)"}, {"molecule": "CN(C)c1ccc(C=C(C#N)C#N)cc1", "inhibition": "-35.8% (inactive)"}, {"molecule": "C=CCn1c(O)c(/C=C2/C=CC=N2)c(=O)[nH]c1=O", "inhibition": "-27.6% (inactive)"}, {"molecule": "Cc1cc(/C=C2\\C(=O)NC(=O)N(C)C2=O)c(C)n1-c1ccc2c(c1)OCO2", "inhibition": "-6.1% (inactive)"}]}]}
